In the library only some 19% were active in any assay of this set; here they are far more common.
IL1B secr inh – qHTS for Inhibitors of Inflammasome Signaling: IL-1-beta AlphaLISA Primary Screen | 360,000 compounds, 4.7% hits | activity change, % at 57.5 µM | THP-1 LPS/ATP IL-1B secretion, AlphaLISA, 16 h; stronger effect = lower value; in the data active = activity change below about -50%; inconclusive = mostly about -30% to -49%
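Secreted IL-1B measured by AlphaLISA bead assay after 16 h compound exposure of THP-1 cells; compounds (final up to 57.5 uM) added 1 h before LPS (250 ng/mL) and ATP (1.25 mM) stimulation; lower signal means less secretion.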
ELG1 DNA repair – qHTS screen for small molecules that inhibit ELG1-dependent DNA repair in human embryonic kidney (HEK293T) cells expressing luciferase-tagged ELG1; HEK293T ELG1-luciferase reporter, luminescence, 16 h; DNA damage induced by 5-fluorouridine; Potency, µM (doses to about 46.1 µM), for the others: at the top dose activity change, negative = inhibition, most hits filed as inhibitors; 330,000 compounds, 2.3% hits; AID 504467, 2011; also: potency is read from the fitted curve at half-maximal effect; nearly all actives have a fitted effect of over 55% in size
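5-Fluorouridine DNA damage + compound/DMSO, 2,000 cells/well, 16 h, 37 °C/5% CO2. ONE-Glo, 30 min RT, luminescence. Readout = decrease in reporter signal.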
DT40 TDP1 no CPT – qHTS for Inhibitors of human tyrosyl-DNA phosphodiesterase 1 (TDP1): qHTS in cells in absence of CPT | Potency, µM (top dose mostly 46.2 µM), for inactives: top-dose activity change, negative = growth inhibition, hits mostly inhibitors | 420,000 compounds, 15% hits | DT40 Tdp1-/- hTDP1 cells, no CPT, ATP luminescence, 48 h; also: potency is read from the fitted curve at half-maximal effect; nearly all actives have a fitted effect of over 55% in size
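No-CPT arm: Tdp1-/-;hTDP1 DT40 cells (400/well) plus compounds, incubated ≥48 hr at 37 °C. Readout CellTiter-Glo luminescence.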
DT40 TDP1 CPT – qHTS for Inhibitors of human tyrosyl-DNA phosphodiesterase 1 (TDP1): qHTS in cells in presence of CPT; chicken DT40 Tdp1-/-;hTDP1 cells + 20 nM CPT, ATP luminescence, 48 h; Potency, µM (highest dose often 46.2 µM), inactives show top-dose activity change, negative = growth inhibition, actives largely listed as inhibitors; 420,000 compounds, 12% hits; AID 686979, 2013; also: potency is read from the fitted curve at half-maximal effect; nearly all actives have a fitted effect of over 55% in size
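Chicken DT40 Tdp1-/- cells complemented with human TDP1, 400 cells/well, exposed to compounds plus 20 nM camptothecin for at least 48 h at 37 C; viability read as ATP content by CellTiter-Glo luminescence.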
HT1080 IDH1KD tx – qHTS for induction of synthetic lethality in tumor cells producing 2HG: qHTS for the HT-1080-IDH1KD cell line; HT-1080 IDH1 knockdown viability, ATP luminescence, 48 h; Potency, µM (titrated, usually from 46.1 µM), for inactives: at the top dose activity, negative = toxicity, hits mostly cytotoxic; 360,000 compounds, 2% hits;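 also: potency is read from the fitted curve at half-maximal effect; 0% = DMSO wells and -100% = cell-free medium wells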
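% activity derives from luminescence (CellTiter-Glo), normalised to DMSO and no-cell wells. HT-1080-IDH1KD cells, 750/well, had 48 h compound exposure at 37 °C.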
HT1080-NT tox – qHTS for induction of synthetic lethality in tumor cells producing 2HG: qHTS for the HT-1080-NT fibrosarcoma cell line; HT-1080-NT fibrosarcoma viability, CellTiter-Glo ATP luminescence, 48 h; Potency, µM (titrated, usually from 46.1 µM), for inactives: top-dose activity, negative = less viability, hits mostly cytotoxic; 360,000 compounds, 1.6% hits; AID 686970, 2013;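 also: NT is the 2HG producing partner of a matched IDH1 knockdown line; potency is read from the fitted curve at half-maximal effect; 0% = DMSO-treated cells and -100% = media-only wells without cells; nearly all actives have a fitted effect of over 55% in size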
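Compounds were tested in concentration-response format on HT-1080-NT cells for 48 hours at 37 degrees C. Cell viability came from CellTiter-Glo luminescence; curves were classified by r2, response magnitude and activity.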
Starred values were filed as active, the others as inactive; i = inactive; ? = inconclusive; nt = not tested or not shown; [ ] = dose if it differs, or a comment. Unless noted, calls follow the shape of the dose curve; as a rule, active = well fitted curve in the direction sought with a large enough effect; inconclusive = small, poorly fitted or top-dose-only effect, or another doubt; inactive = no such curve, though single readings can be large; an effect the other way counts as inactive or inconclusive. Unless noted, % is scaled to controls: 0 for no effect and ±100 for the full control effect.

SMILES	IL1B secr inh	ELG1 DNA repair	DT40 TDP1 no CPT	DT40 TDP1 CPT	HT1080 IDH1KD tx	HT1080-NT tox
CCCCCC1Nc2cc(C(F)(F)F)c(S(N)(=O)=O)cc2S(=O)(=O)N1 (stereo unspecified)	nt	nt	-1%	-1%	nt	nt
CN(C)c1ccc(/C=C2\C=Cc3cc(N)ccc32)cc1	nt	nt	11µM*	?	nt	nt
O=C(COc1ccc2c(c1)OCO2)NCc1cccs1	1	?	-3%	-5%	12%	6%
CC(C)CC1C(=O)N(Cc2cn(CCC3OCCCO3)nn2)CCS(=O)(=O)N1Cc1ccc(-c2ccc(Cl)c(Cl)c2)cc1 (stereo unspecified)	?	nt	16µM*	15µM*	?	?
CCc1ccc(Nc2nc(C)cc(C)c2C(N)=O)cc1	10	0%	6.5µM*	?	1%	1%
COCCNC(=S)NC1CC2CCCC(C1)N2Cc1cccs1 (stereo unspecified)	12	0%	-12%	-1%	21%	-6%
CCOc1cc(/C=N/NC(=O)c2cc(-c3cccnc3)nc3ccccc23)ccc1O	21	-16%	6.5µM*	-29%	-2%	-7%
Cc1ccc(C)c(N2CCN(c3nc4ccccc4c4nc(CCn5nc(C)cc5C)nn34)CC2)c1	nt	nt	-1%	-24%	nt	nt
CCOC(=O)c1ccc2ncc(C(=O)OCC)c(NCc3ccco3)c2c1	-4	?	23µM*	15µM*	?	?
O=C(C1CCCN(Cc2cccc(Cl)c2)C1)N1CCCCC1 (stereo unspecified)	6	-13%	26µM*	?	-9%	-17%
CCCCCCSc1ccc([C@H]2N[C@@](Cc3ccccc3)(C(=O)OC)[C@H]3C(=O)N(CC)C(=O)[C@@H]23)cc1	-23	-3%	18µM*	?	5%	-12%
O=C(CN1CCN(c2ccccc2O)CC1)Nc1ccnn1C1CCCC1	-7	?	21µM*	21µM*	-13%	-2%
Cc1ccc(NC(=O)NC2CCCCCCC2)cc1C	5	?	-6%	?	-3%	-10%
Cc1cccc(C(=O)Nc2cccc(S(=O)(=O)NCc3ccco3)c2)c1	-25	?	?	?	-3%	7%
Cn1c(=O)c2c(nc(C3CC4C5CCC(C5)C4C3)n2C)n(C)c1=O (stereo unspecified)	-1	nt	16µM*	?	7%	5%
COc1ccc(C(=O)COC(=O)C(CCCCN2C(=O)C3C4C=CC(C4)C3C2=O)N2C(=O)C3C4C=CC(C4)C3C2=O)cc1 (stereo unspecified)	7	5.8µM*	?	?	11%	11%
CCN(Cc1ccccc1)CC(O)COC(c1ccc(OC)cc1)c1ccc(OC)cc1 (stereo unspecified)	-6	-17%	21µM*	21µM*	-22%	?
O=C(Nc1ccccc1)N1CCCC2(CCN(C(=O)c3csnn3)CC2)C1	nt	nt	-1%	14%	nt	nt
COc1ccccc1N(CC(O)COc1c(C)cc(C)cc1C)S(=O)(=O)c1ccccc1 (stereo unspecified)	-56*	?	?	?	-5%	4%
O=C1c2ccccc2C(=O)N1CCCCc1cn(C[C@H]2CC[C@@H]([C@@H]3CC[C@H](Cn4cc(CCCCN5C(=O)c6ccccc6C5=O)nn4)O3)O2)nn1	-7	?	16µM*	16µM*	9%	1%
O=C1CC(c2nnc(Cc3cccc(Cl)c3)o2)CN1c1ccccc1 (stereo unspecified)	nt	nt	-7%	1%	nt	nt
CC1(C)C=Cc2c(cc3occ(-c4ccc5c(c4)OCO5)c(=O)c3c2O)O1	nt	nt	-1%	0%	nt	nt
COc1ccc(N=Nc2ccc(N)nc2N)cc1	-17	?	-25%	-21%	18%	?
CCN(CC)c1ccc(NC(=O)CCc2nnc3ccc(N4CCCC4)nn23)c(C)c1	70	?	23µM*	15µM*	1%	5%
Cc1ccc(Cn2nnc3c(=O)[nH]c(C4CCN(S(=O)(=O)c5cc(C)ccc5C)CC4)nc32)cc1	-12	-12%	23µM*	?	?	?
SMILES	IL1B secr inh	ELG1 DNA repair	DT40 TDP1 no CPT	DT40 TDP1 CPT	HT1080 IDH1KD tx	HT1080-NT tox
COc1ccccc1N1CCN(CCS(=O)(=O)c2cc(Cl)ccc2Cl)CC1	-4	nt	?	?	?	?
COc1cc([N+](=O)[O-])cc(/C=N/NC(=O)c2ccc(NC(=O)c3ccc(C)cc3)cc2)c1O	73	?	4.1µM*	2.9µM*	?	?
CC1(C)Cc2c(sc3ncnc(NNC(=S)NCc4ccccc4)c23)CO1	85	-30%	23µM*	?	1.8µM*	?
CCN(CC)CCNC1=NCCn2c1cc1cc(OC)ccc12	-76*	-18%	?	21µM*	?	?
CCCN(C(=O)C1CC(=O)N(c2ccccc2C(C)CC)C1)C1CCS(=O)(=O)C1 (stereo unspecified)	2	19%	-6%	-8%	6%	4%
O=C(CSc1ccsc1[N+](=O)[O-])NCCc1ccccc1	14	-7%	-24%	-30%	-3%	-9%
O=C(c1cnc(N2CCCCC2)c2ccccc12)N1CCN(c2ccc(F)cc2)CC1	nt	nt	16µM*	23µM*	nt	nt
CC(C)(C)OC(=O)N[C@@H](C(=O)OC(C)(C)C)c1ccc(Br)cc1	7	?	-3%	?	-10%	-4%
O=C(CSc1n[nH]c(-c2ccccn2)n1)Nc1ccc(F)cc1	13	?	7.3µM*	?	?	?
Cc1ccc(NC(=O)Cn2ccnc2)cc1C	23	7%	?	-9%	-2%	-2%
O=C1OC[C@H](Cc2ccc3c(c2)OCO3)/C1=C\c1ccc2c(c1)OCO2	?	-23%	8.2µM*	5.8µM*	-12%	?
COc1ccc(C(=O)Nc2ccc(N3CCN(C(=O)c4cccs4)CC3)cc2)cc1Br	-23	13µM*	18µM*	21µM*	-27%	-19%
COc1ccc(CNC(=O)O[C@H]2C[C@@H]3C(=O)N(c4ccccc4)C(=O)[C@@H]3[C@@H]3CN(S(=O)(=O)c4ccc(C)cc4)C[C@]23O)cc1OC	-17	nt	-26%	-18%	8%	13%
Cc1nn(-c2ccccn2)c2c1C(=O)CC(C)(C)C2Br (stereo unspecified)	30	2%	?	16µM*	?	?
COc1ccc(-c2nc(N)ncc2-c2ccccc2OC)c(O)c1	?	-13%	-23%	?	-3%	-2%

High-throughput results: PubChem, National Center for Advancing Translational Sciences (NCATS)
